We go through 40 molecules from PubChem BioAssay AID1730 (National Center for Advancing Translational Sciences (NCATS), 2009).

Inconclusive results are not listed. A number with no mark means an inactive call. Calls of active or inactive are those of the source. The call rests on the fitted dose curve; in most records, active means well fitted inhibition curve with a large enough effect; inconclusive means small, poorly fitted or top-dose-only effect; inactive means no such curve, though single readings can be large or run the other way.

This assay in a line: Counterscreen Assay for Inhibitors of the ERK Signaling Pathway using a Homogeneous Screening Assay. The following applies: AlphaScreen bead counterscreen in cell lysate, 5 h; series mostly up to 45.6 µM; activity change, negative = inhibition: at the top concentration. The source says: qHTS Assay for Inhibitors of the ERK Signaling Pathway using a Homogeneous Screening Assay
NIH Chemical Genomics Center [NCGC]
NIH Molecular Libraries Screening Centers Network [MLSCN]
Assay Submitter (PI): Dr. Wei Zheng, NCGC/NIH
The Ras/extracellular-signal-regulated kinase (ERK) mitogen activated protein (MAP) kinase signaling pathway (ERK1/2 cascade) plays is a key role in transmitting signals from the cell surface to the nucleus (Nishida and Gotoh 1993; Chang and Karin, 2001). The cascade is initiated by the small G-protein Ras, which recruits Raf […], where activation occurs. Alternatively, this pathway can be activated by elevating intracellular cAMP.
Activation of the ERK pathway is essential in increased cell division and cell survival. Sustained and constitutive activation of the ERK pathway, however, has been linked to uncontrolled cell proliferation, increased cell survival, and tumor progression. Thus, the ERK has been as an attractive target for cancer chemotherapy in the past few years (Sebolt-Leopold and Herrera, 2004). Given its physiological and pathological importance, assessment of ERK phosphorylation has been broadly performed in both basic research and drug discovery. Most assays for the measurement of ERK phosphorylation use the antibody-based detection methods, such as western blot and ELISA. These assays require multiple reagent additions with cell wash steps and are not suitable for high-throughput screening.
The current cell-based ERK phosphorylation assay was performed using AlphaScreen platform. AlphaScreen is a two bead-based proximity-dependent chemical energy transfer luminescent assay platform. The assay reagents (ERK SureFire(TM) kit) were supplied from TGR BioSciences (Australia). In the presence of specific antibodies, phosphorylated ERK will bring "donor" and "acceptor" beads to a proximity range (<200 nm), and subsequently lead a chemical luminescent reaction upon exciting donor beads with 680 nm laser. To exclude the assay-related false positives, we used a biotinylated rabbit IgG to perform a counter-screen. The biotinylated antibody mimics the phosphorylated ERK1/2 for bringing streptavidin coated beads and protein-A coated beads to a proximity range for the AlphaScreen detection.
NCGC Assay Protocol Summary:
Biotinylated rabbit IgG was used to perform a counter-screen in the context of an AlphaScreen assay kit provided by PerkinElmer. Data were normalized to the controls for basal activity (DMSO only) and 100% activation (25 nM IgG). AC50 values were determined from concentration-response data modeled with the standard Hill equation.
(1) Seed 4 ul/well of resuspended frozen HEK293 cells containing 2000 cells in white 1536-well plates for overnight with 1% FBS at 37C under a humidified atmosphere containing 5% CO2 and 95% air.
(2) Add 23 nL compounds in DMSO solution. The final titration was 0.6 nM to 46 uM.
(3) Incubate at 37C for 30 min.
(4) Dispense 0.5uL vasopressin (25 nM in final)
(5) Incubate at 37C for 5 min.
(6) Dispense 0.5uL of 1:2 diluted 5x lysis buffer.
(7) Incubate at 37C for 10 min.
(8) Dispense 1.5uL of mixture of activation buffer and reaction buffer with AlphaScreen beads (streptavidin donor beads and protein-A acceptor beads, 10 ng/well for each).
(9) Incubate at room temperature for 5 hr.
(10) Detect the assay plate in an EnVision plate reader (PerkinElmer) using the AlphaScreen detection mode.
Keywords: ERK, MEK, type-1 vasopressin receptors, homogenous, cell-based kinase assay, MLSMR, MLSCN, NIH Roadmap, qHTS and NCGC
Turning to `Cc1ccc(NNc2c(C)nc3ccccc3nc2=O)cc1`, the “activity change, negative = inhibition” value was -9.99%.
As for `COc1cc2ncnc(Nc3cccc(Cl)c3)c2cc1OC`, the Potency result is “inactive”.
Take `N#CC(C#N)=C1C=CC=CN1/C(=C\c1ccco1)C(=O)c1ccc(Cl)cc1`: the “activity change, negative = inhibition” value is -19.5%.
Regarding `c1ccc(-c2csc(-c3nc4ccccc4[nH]3)n2)cc1`, the “activity change, negative = inhibition” value was -18.4% [at 57.5 µM].
With `CN(C)c1ccc(Nc2c3c4c(cccc4n(C)c2=O)C(=O)c2ccccc2-3)cc1`, the Potency was 3.16 µM (active).
Turning to `COc1cc(C(=O)Nc2nc(-c3cccs3)cs2)cc(OC)c1OC`, the “activity change, negative = inhibition” value was -25.6% [at 57.5 µM].
For `COc1ccc(N=C2C(=Nc3ccc(OC)cc3)N(c3ccc(OC)cc3)C(=S)N2C)cc1`, the Potency is 4.47 µM (active).
Turning to `CC(C)Cn1c(N)c(C(=O)CSc2ccc3c(c2)OCCO3)c(=O)n(C)c1=O`, the “activity change, negative = inhibition” value is 16.2% [at 57.5 µM].
Same read-out and setting: under `COC(=O)c1cc(-c2ccc(OC)c(OC)c2)on1` stands -10.6% [at 57.5 µM]; under `COc1ccc(-c2n(CC(=O)OC3CC(C)CCC3C(C)C)c3ccccc3[n+]2C)cc1` (stereo not given), -15%.
As to `CC(/C=C/c1ccccc1)=N\Nc1ccccc1[N+](=O)[O-]`, the Potency was 3.16 µM (active).
For `COc1ccc(CC(=O)Nc2cccc(-c3nnc(-c4ccc(C)cc4)o3)c2)cc1OC`, the “activity change, negative = inhibition” value is 16.5% [at 57.5 µM].
On to `N#CC(C#N)=c1ccc2c(c1)N1C3=C(CCCC3)CC3CCCCC31N=2` (stereo not given), for which the Potency was 4.47 µM (active).
With `Cc1sc2ncnc(Nc3ccccc3)c2c1C`, the “activity change, negative = inhibition” value is -11.9%.
As to `CNc1cccc2c1C(=O)c1ccccc1C2=O`, the Potency is 5.01 µM (active).
On to `C=C[C@@]1(C)CC(=O)[C@@]2(O)[C@@]3(C)[C@@H](O)CCC(C)(C)[C@@H]3[C@H](O)[C@H](OC(C)=O)[C@@]2(C)O1`, for which the “activity change, negative = inhibition” value is -8.35%.
Same read-out and setting: the result for `C=CS(=O)(=O)c1ccc(Oc2ccc(S(=O)(=O)C=C)cc2)cc1` reads -15.2% [at 57.5 µM].
In the case of `CN(C)c1cc2c(Nc3ccc4c(cnn4Cc4ccccc4)c3)ncnc2cn1`, the “activity change, negative = inhibition” value was -6.45%.
As to `O=C1c2ccccc2C(=O)c2c1cccc2N1CCCC1`, the Potency is 10 µM (active).
Take `CCCCC[C@H](O)C=C[C@H]1[C@H](O)CC(=O)[C@H]1CCCCCCC(=O)O`: the “activity change, negative = inhibition” value is -32.4% [at 57.5 µM].
For `Fc1ccc(Nc2ncnc3sc4c(c23)CCC4)cc1`, the “activity change, negative = inhibition” value is -3.12%.
On the same count and under the same terms, under `O=C(Nc1nccs1)c1cc2sccc2n1Cc1ccc(F)cc1` stands 7.37% [at 57.5 µM].
The same measure, in the same setting: the result for `CS(=O)(=O)Nc1cccc(-c2ccc3ncnc(Nc4ccc(F)cc4)c3c2)c1` reads -9.98%.
Regarding `CN(C)CCCn1cc(C2=C(c3c[nH]c4ccccc34)C(=O)NC2=O)c2ccccc21`, the Potency is 35.5 µM (active).
On to `Cn1nc(-c2ccc(Cl)cc2)nc2c(=O)n(C)c(=O)nc1-2`, for which the “activity change, negative = inhibition” value was -26.1%.
The same measure, in the same setting: under `COc1ccc(C(=O)OC(COc2ccccc2)Cn2ccnc2)cc1` (stereo not given) stands -26.4%; under `CC(=O)N1CCC(=NNc2nc3ccccc3s2)CC1`, -11.1%; under `Cc1nc2ccccc2c2oc(C(=O)N3CCc4ccccc4C3)cc12`, -25.7% [at 57.5 µM].
Same read-out and setting: under `C=C[C@@]1(C)CC(=O)[C@@]2(O)[C@@]3(C)[C@@H](O)CCC(C)(C)[C@@H]3[C@H](OC(=O)CCN(C)C)[C@H](OC(C)=O)[C@@]2(C)O1` stands -32.2% [at 57.5 µM]; under `Cc1cc2nc3ccc(=[N+](C)C)cc-3sc2cc1N`, -11.8%; under `CCCNc1ncnc2sc(C)c(C)c12`, -22.1%.
In the case of `O=c1cc(-c2ccc(O)cc2)oc2cccc(O)c12`, the “activity change, negative = inhibition” value was -22.6%.
On the same count and under the same terms, the result for `O=C(c1cccs1)c1no[n+]([O-])c1C(=O)c1cccs1` reads 10.5% [at 57.5 µM].
Same read-out and setting: under `Cc1cc(-c2ccccc2)n(-c2cc(N/N=C/c3ccccc3O)ncn2)n1` stands -26.9%.
Take `COc1ccc(-c2ccc(SCC(=O)N3CCCC3)nn2)cc1OC`: the “activity change, negative = inhibition” value was -11.4% [at 57.5 µM].
Still for that read-out and setting: under `Nc1nc2c3ccccc3nc(C3CC3)n2n1` stands -17.4% [at 57.5 µM]; under `COC(=O)Cc1c(C)c2ccc(OC(=O)c3ccco3)cc2oc1=O`, -7.84% [at 57.5 µM]; under `c1ccc(Oc2nc(NCc3ccco3)nc(NCc3ccco3)n2)cc1`, -16.5% [at 57.5 µM].
As for `CCOc1ccc(/C(O)=C2/C(=O)C(=O)N(c3ncccn3)C2c2ccccc2)cc1` (stereo not given), the “activity change, negative = inhibition” value was -14%.
With `CC1(C)OC(c2ccccc2)=C/C(=C/C=C2C(=O)c3ccccc3C2=O)O1`, the Potency is 2.24 µM (active).
